From the supplement of paper PMC6331611 come the findings set out here.

± gives the standard deviation of the averaged measurements. The full ranking holds about 1,600 compounds; the median of “normalized growth (OD600, IQM-normalized) in LPM” is about 1, and the lowest 2% start at about 0.014. What follows is part of a selection rich in the lowest values, with near analogues and random picks from the rest.

The test system of this test is Salmonella enterica serovar Typhimurium SL1344. Kind of test: normalized growth (OD600, IQM-normalized) in LPM (fraction of plate interquartile mean); higher = more bacterial growth (less inhibition). Particulars: LPM pH 5.8; 10 µM; 16 h.
Regarding `Cc1c(OCC(F)(F)F)ccnc1C[S@@+]([O-])c1nc2ccccc2[nH]1`, the normalized growth amounted to 0.967 ± 0.085.
As to `CN1CCN(c2cc3c(cc2F)c(=O)c(C(=O)O)cn3-c2ccc(F)cc2)CC1`, the normalized growth is 0.0108 ± 0.00018.
Under `CC(C)c1nc(N(C)S(C)(=O)=O)nc(-c2ccc(F)cc2)c1/C=C/[C@@H](O)C[C@@H](O)CC(=O)O` stands 1.03 ± 0.097; under `CN(C)CCN(Cc1ccccc1)c1ccccn1`, 0.906 ± 0.035; under `CN(C/C=C/c1ccccc1)Cc1cccc2ccccc12`, 0.885 ± 0.019.
On to `CS(=O)(=O)c1ccc(C2=C(c3ccccc3)C(=O)OC2)cc1`, for which the normalized growth worked out at 1.07 ± 0.11.
The same measure for `O=c1[nH]c(=O)n([C@H]2C[C@H](O)[C@@H](CO)O2)cc1F`: 0.0114 ± 0.00023; for `CC[C@H](c1ccc(O)cc1)[C@@H](CC)c1ccc(O)cc1`: 1.13 ± 0.018; for `N[C@@H](Cc1cc(I)c(Oc2cc(I)c(O)c(I)c2)c(I)c1)C(=O)O`: 1.03 ± 0.039.
The same measure for `CN1CCN(c2c(F)cc3c(=O)c(C(=O)O)cn4c3c2SCC4)CC1`: 0.02519 ± 0.00023; for `COC(=O)/C=C/C(=O)OC`: 1.42 ± 0.16.
The same measure for `C[C@]12CC[C@@H]3c4ccc(OC(=O)c5ccccc5)cc4CC[C@H]3[C@@H]1CC[C@@H]2O`: 0.779 ± 0.061; for `O=c1cc[nH]c(=O)[nH]1`: 1.06 ± 0.04; for `CCN(CC)C(=O)/C(C#N)=C/c1cc(O)c(O)c([N+](=O)[O-])c1`: 0.924 ± 0.023.
As to `CS(=O)(=O)c1ccc([C@@H](O)[C@@H](CF)NC(=O)C(Cl)Cl)cc1`, the normalized growth worked out at 0.0094 ± 0.00019.
The same measure for `O=C1c2cccc(O)c2C(=O)c2c(O)cccc21`: 0.827 ± 0.05; for `Nc1ncn([C@@H]2O[C@H](CO)[C@@H](O)[C@H]2O)c(=O)n1`: 0.0134 ± 0.00024; for `CCOC(=O)OC(C)OC1=C(C(=O)Nc2ccccn2)N(C)S(=O)(=O)c2ccccc21` (stereo not given): 1.04 ± 0.05.
In turn, `NC(=O)C1(N2CCCCC2)CCN(CCCC(=O)c2ccc(F)cc2)CC1` gave a normalized growth of 1.02 ± 0.051.
Under `CCC(C)(C)C(=O)O[C@H]1C[C@@H](C)C=C2C=C[C@H](C)[C@H](CC[C@@H]3C[C@@H](O)CC(=O)O3)[C@H]21` stands 0.777 ± 0.071; under `CCCNC(C)(C)COC(=O)c1ccccc1`, 0.983 ± 0.027.
The same measure for `CCN(CC)CCOc1ccc2c(c1)C(=O)c1cc(OCCN(CC)CC)ccc1-2`: 1.02 ± 0.083; for `O=C(O)CN(CCN(CC(=O)O)CC(=O)O)CC(=O)O.[Na+].[Na+].[Na+]`: 0.0403 ± 0.013.
On to `O=C1c2c(O)cccc2C([C@@H]2O[C@H](CO)[C@@H](O)[C@H](O)[C@H]2O)c2cc(CO)cc(O)c21` (stereo not given in full), for which the normalized growth amounted to 1 ± 0.043.
Under `CN1CC(=O)N2[C@H](c3ccc4c(c3)OCO4)c3[nH]c4ccccc4c3C[C@@H]2C1=O` stands 1.19 ± 0.024.
Under `CN1CCCN=C1COC(=O)C(O)(c1ccccc1)C1CCCCC1` (stereo not given) stands 1.23 ± 0.026.
Under `O=C(O)C(=O)O.[NH-][C@@H]1CCCC[C@H]1[NH-].[Pt+2]` stands 0.742 ± 0.017; under `O=C(O)CCC(=O)OC[C@@H](NC(=O)C(Cl)Cl)[C@H](O)c1ccc([N+](=O)[O-])cc1`, 0.014 ± 0.00072; under `CO[C@H]1/C=C/O[C@@]2(C)Oc3c(C)c(O)c4c(O)c(c(/C=N/N5CCN(C)CC5)c(O)c4c3C2=O)NC(=O)/C(C)=C\C=C\[C@H](C)[C@H](O)[C@@H](C)[C@@H](O)[C@@H](C)[C@H](OC(C)=O)[C@@H]1C`, 0.0102 ± 0.00021.
Compound `CNCC[C@H](Oc1cccc2ccccc12)c1cccs1` gave a normalized growth of 1.05 ± 0.046.
The same measure for `COc1cccc(OC)c1C(=O)N[C@@H]1C(=O)N2[C@@H]1SC(C)(C)[C@@H]2C(=O)O`: 1.12 ± 0.019; for `CN(C)c1ccc(O)c2c1C[C@H]1C[C@H]3[C@H](N(C)C)C(O)=C(C(N)=O)C(=O)[C@@]3(O)C(O)=C1C2=O`: 0.0111 ± 0.00049; for `CN(C)[C@@H]1C(O)=C(C(N)=O)C(=O)[C@@]2(O)C(O)=C3C(=O)c4c(O)ccc(Cl)c4[C@@H](O)[C@H]3C[C@@H]12`: 0.00865 ± 0.00039.
Under `CC(S)C(=O)NCC(=O)O` (stereo not given) stands 0.982 ± 0.071; under `CO[C@H]1C[C@@H]2CC[C@@H](C)[C@@](O)(O2)C(=O)C(=O)N2CCCC[C@H]2C(=O)O[C@H]([C@H](C)C[C@@H]2CC[C@@H](O)[C@H](OC)C2)CC(=O)[C@H](C)/C=C(\C)[C@@H](O)[C@@H](OC)C(=O)[C@H](C)C[C@H](C)/C=C/C=C/C=C/1C`, 0.964 ± 0.048; under `COC(=O)Nc1nc2cc(Sc3ccccc3)ccc2[nH]1`, 0.987 ± 0.024.
The same measure for `O=C(O)C[C@H](O)C[C@H](O)/C=C/c1c(C2CC2)nc2ccccc2c1-c1ccc(F)cc1`: 1.19 ± 0.13; for `C/C(=C\C(=O)OCCCCCCCCC(=O)O)C[C@@H]1OC[C@H](C[C@@H]2O[C@H]2[C@@H](C)[C@H](C)O)[C@@H](O)[C@H]1O`: 0.00952 ± 0.00017; for `CCN(CC)CCc1nc(-c2ccccc2)no1`: 0.956 ± 0.062.
Take `CCCCC(CC)COC(=O)C(C#N)=C(c1ccccc1)c1ccccc1` (stereo not given): the normalized growth worked out at 0.82 ± 0.0086.
Under `CO/N=C(\C(=O)N[C@@H]1C(=O)N2C(C(=O)O)=C(COC(C)=O)CS[C@H]12)c1csc(N)n1` stands 0.0479 ± 0.0089; under `O=C(O)CCNC(=O)c1ccc(/N=N/c2ccc(O)c(C(=O)O)c2)cc1`, 1 ± 0.051; under `Cc1cnc(C(=O)O)c[n+]1[O-]`, 0.993 ± 0.078.
The same measure for `CC(=O)[C@H]1CC[C@H]2[C@@H]3CC=C4C[C@@H](OC(=O)CCC(=O)O)CC[C@]4(C)[C@H]3CC[C@]12C`: 1.02 ± 0.027.
The same measure for `COc1cccc2c1C(=O)c1c(O)c3c(c(O)c1C2=O)C[C@@](O)(C(C)=O)C[C@@H]3O[C@H]1C[C@H](N)[C@H](O)[C@H](C)O1`: 0.946 ± 0.016.
As to `N[C@@H](Cc1ccc(O)cc1)C(=O)O`, the normalized growth was found to be 0.979 ± 0.02.
Under `CCC(=O)OCC(=O)[C@@]1(OC(=O)CC)[C@@H](C)C[C@H]2[C@@H]3CCC4=CC(=O)C=C[C@]4(C)[C@@]3(F)[C@@H](O)C[C@@]21C` stands 1.06 ± 0.047; under `C=COCC(F)(F)F`, 0.991 ± 0.044; under `OCc1ccccc1O`, 1.05 ± 0.04.
`CCC[C@@H]1C[C@@H](C(=O)N[C@@H]([C@H]2O[C@H](SC)[C@H](O)[C@@H](O)[C@H]2O)[C@@H](C)O)N(C)C1` returned a normalized growth of 1.096 ± 0.0085.
Under `Nc1ccn([C@@H]2O[C@H](CO)[C@@H](O)[C@@H]2O)c(=O)n1` stands 1.01 ± 0.067; under `CC(=O)Nc1c(I)cc(I)c(C(=O)O)c1I`, 0.949 ± 0.12.
The same measure for `C[C@H]1COc2c(C3(N)CC3)c(F)cc3c(=O)c(C(=O)O)cn1c23`: 0.008373 ± 7.5e-05; for `C[C@H]1COc2c(N3CCN(C)CC3)c(F)cc3c(=O)c(C(=O)O)cn1c23`: 0.00833 ± 0.00037.
The same measure for `CC=CC1=C(C(=O)O)N2C(=O)[C@@H](NC(=O)[C@H](N)c3ccc(O)cc3)[C@H]2SC1`: 1.04 ± 0.032; for `O=C(OC[C@H]1O[C@@H](OC(=O)c2cc(O)c(O)c(OC(=O)c3cc(O)c(O)c(O)c3)c2)[C@H](OC(=O)c2cc(O)c(O)c(OC(=O)c3cc(O)c(O)c(O)c3)c2)[C@@H](OC(=O)c2cc(O)c(O)c(OC(=O)c3cc(O)c(O)c(O)c3)c2)[C@@H]1OC(=O)c1cc(O)c(O)c(OC(=O)c2cc(O)c(O)c(O)c2)c1)c1cc(O)c(O)c(OC(=O)c2cc(O)c(O)c(O)c2)c1`: 1.08 ± 0.013.
On to `Cc1ccc(Nc2c(F)cccc2Cl)c(CC(=O)O)c1`, for which the normalized growth was 1.11 ± 0.053.
Under `CC1CCc2c(N3CCC(O)CC3)c(F)cc3c(=O)c(C(=O)O)cn1c23` (stereo not given) stands 0.0179 ± 0.013.
Consider `O=C(OOC(=O)c1ccccc1)c1ccccc1`, for which the normalized growth was determined as 1.08 ± 0.046.
Under `CCCc1nc(C(C)(C)O)c(C(=O)OCc2oc(=O)oc2C)n1Cc1ccc(-c2ccccc2-c2nnn[nH]2)cc1` stands 1.005 ± 0.0069; under `C=C1c2c(Cl)ccc(O)c2C(=O)C2=C(O)[C@]3(O)C(=O)C(C(N)=O)=C(O)[C@@H](N(C)C)[C@@H]3[C@@H](O)[C@H]12.O=C(O)c1cc(S(=O)(=O)O)ccc1O`, 0.0199 ± 0.00036.
Under `CCCCCCCCCCCCCCCC[N+](C)(C)C` stands 0.982 ± 0.038.
Under `CO[C@@]1(NC(=O)CSCC#N)C(=O)N2C(C(=O)O)=C(CSc3nnnn3C)CS[C@@H]21` stands 0.957 ± 0.052; under `COCC1=C(C(=O)OC(C)OC(=O)OC(C)C)N2C(=O)[C@@H](NC(=O)/C(=N\OC)c3csc(N)n3)[C@H]2SC1` (stereo not given in full), 1.034 ± 0.0056; under `CN(Cc1cnc2nc(N)nc(N)c2n1)c1ccc(C(=O)NC(CCC(=O)O)C(=O)O)cc1` (racemic), 0.665 ± 0.054.
